Test results taken from publication PMC4336329 (PLoS ONE, 2015).
Screen size: about 310,000 compounds; about 14,000 (4.5%) showed an effect of 50% or more. The effect is printed as a negative number. What follows is part of a selection rich in strong results, with near analogues and random picks from the rest.

target: human ether-à-go-go-related gene (hERG) potassium channel (human, UniProt Q12809); test: primary screen, population patch clamp on CHO cells stably expressing hERG; higher = less effect of the substance
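Further: peak tail current of the secondary pulse compared with the same well before compound.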

human ether-à-go-go-related gene (hERG) potassium channel, sequence (Q12809 whole entry, looked up): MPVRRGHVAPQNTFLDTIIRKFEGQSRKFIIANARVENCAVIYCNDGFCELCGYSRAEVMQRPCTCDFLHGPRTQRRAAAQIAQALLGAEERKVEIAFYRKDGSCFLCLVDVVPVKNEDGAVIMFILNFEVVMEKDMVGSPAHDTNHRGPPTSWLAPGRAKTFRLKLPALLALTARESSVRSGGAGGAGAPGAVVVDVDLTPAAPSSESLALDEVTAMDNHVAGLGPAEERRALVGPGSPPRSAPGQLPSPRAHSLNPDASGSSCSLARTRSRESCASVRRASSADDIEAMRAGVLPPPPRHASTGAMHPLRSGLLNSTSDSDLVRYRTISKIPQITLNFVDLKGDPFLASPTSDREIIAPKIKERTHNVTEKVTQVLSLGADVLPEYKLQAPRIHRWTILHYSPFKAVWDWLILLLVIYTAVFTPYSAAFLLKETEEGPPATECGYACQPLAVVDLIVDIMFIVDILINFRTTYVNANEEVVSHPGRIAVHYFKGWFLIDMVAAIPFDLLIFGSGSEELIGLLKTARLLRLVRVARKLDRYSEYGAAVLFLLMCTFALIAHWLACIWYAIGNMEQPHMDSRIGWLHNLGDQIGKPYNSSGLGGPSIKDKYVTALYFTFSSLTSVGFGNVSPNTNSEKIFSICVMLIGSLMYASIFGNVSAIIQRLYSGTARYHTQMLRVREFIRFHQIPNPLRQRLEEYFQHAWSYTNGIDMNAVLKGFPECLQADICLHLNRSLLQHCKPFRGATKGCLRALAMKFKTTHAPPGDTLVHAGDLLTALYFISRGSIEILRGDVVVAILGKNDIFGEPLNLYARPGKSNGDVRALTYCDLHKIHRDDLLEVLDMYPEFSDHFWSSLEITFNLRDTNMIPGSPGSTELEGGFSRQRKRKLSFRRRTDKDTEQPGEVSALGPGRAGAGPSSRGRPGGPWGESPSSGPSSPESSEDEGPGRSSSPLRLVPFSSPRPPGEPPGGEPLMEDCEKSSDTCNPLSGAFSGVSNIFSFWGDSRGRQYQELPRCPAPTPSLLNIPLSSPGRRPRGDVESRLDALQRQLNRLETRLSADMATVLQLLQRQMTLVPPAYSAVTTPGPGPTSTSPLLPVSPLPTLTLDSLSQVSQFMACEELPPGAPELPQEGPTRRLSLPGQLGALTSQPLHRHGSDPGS

Compared with `COC(=O)Cn1c(=NC(=O)c2cc(OC)c(OC)c(OC)c2)sc2cc(OC)ccc21`, `COc1ccc(/C=N/NC(=O)CCC(=O)Nc2ccc(Br)cc2)c(OC)c1` is higher in “hERG current change (%, negative = inhibition) at 10uM” value: 1.18% for the first, 5.6% for the second.

Compared with `S=c1[nH]nc(-c2ccc3ccccc3n2)n1-c1ccc2c(c1)OCCO2`, `CCC1(C)Cc2nc3[nH]c(=S)n(-c4ccccc4)c(=O)c3cc2CO1` (stereo not drawn) is lower in “hERG current change (%, negative = inhibition) at 10uM” value: 17.7% for the first, 17.6% for the second.

Compared with `Cc1ccc2c(c1)CCCN2N=O`, `COc1ccc(C)cc1S(=O)(=O)N1CCN(C/C=C/c2ccccc2)CC1` is lower in “hERG current change (%, negative = inhibition) at 10uM” value: 0.938% for the first, -23.8% for the second.

First: CCOc1ccc(N(CC(=O)NCc2ccc(OC)cc2)C(=O)CCC(=O)Nc2nccs2)cc1
Second: COc1ccccc1CNC(=O)COC(=O)c1ccc(C)s1
The “hERG current change (%, negative = inhibition) at 10uM” value of the first is higher: 8.55% for the first, 3.82% for the second.

First: CC1(C)N([O-])C(c2ccccc2)=C[N+](=O)C1(C)C
Second: O=[N+]([O-])c1ccc(-n2nncc2-c2ccccc2)cc1
The “hERG current change (%, negative = inhibition) at 10uM” value of the first is higher: 1.38% for the first, -29.4% for the second.

Going from `CCOc1cccc2cc(C(=O)N3CCOCC3)c(=O)oc12` to `Cc1cccc(-c2nc3c(c(SCC(=O)N4CCOCC4)n2)Cc2c(CO)cnc(C)c2O3)c1`, the “hERG current change (%, negative = inhibition) at 10uM” value falls from 14.6% to 5.78%.

Compared with `CCN(CC)C(=O)CSc1nc(N)c(C#N)c(-c2cccs2)c1C#N`, `CCOC(=O)N1CCN(c2nc(=S)n(-c3ccccc3)c(C)c2C(C)=O)CC1` is lower in “hERG current change (%, negative = inhibition) at 10uM” value: 15.5% for the first, -2.56% for the second.

First: CS(=O)(=O)c1ccc2nc(NC(=O)c3ccc(Cl)cc3)sc2c1
Second: Cc1ccc(S(=O)(=O)N(C)/N=C/c2ccc(C(=O)O)cc2)cc1
The “hERG current change (%, negative = inhibition) at 10uM” value of the first is higher: 6.42% for the first, -7.51% for the second.

First: COC(=O)CCCC[C@@H]1SC[C@@H](NC(=O)OC)[C@@H]1NC(=O)OC
Second: CCCCCCNC(=O)C(C(=O)OCC)C1CCCCC1 (stereo not drawn)
The “hERG current change (%, negative = inhibition) at 10uM” value of the first is higher: 5.49% for the first, -4.59% for the second.

Going from `CC[C@@H](C)[C@H](NC(=O)Cc1c(C)c2cc3c(C)coc3c(C)c2oc1=O)C(=O)O` to `COC(=O)C1=C(C)N(c2ccc(C)c(C)c2)/C(=C/c2cccs2)C1=O`, the “hERG current change (%, negative = inhibition) at 10uM” value falls from 6.21% to -17.7%.

Going from `COc1ccc(/C=C/C(=O)Nc2ccc(NC(C)=O)cc2)cc1S(=O)(=O)N1CCOCC1` to `COc1ccc(/C=C/C(=O)Nc2ccc(C)cc2)cc1S(=O)(=O)N1CCOCC1`, the “hERG current change (%, negative = inhibition) at 10uM” value falls from 1.65% to -32.6%.

First: COc1ccc(NC(C)=O)cc1S(=O)(=O)N1CCN(Cc2cccs2)CC1
Second: COc1ccc(NC(C)=O)cc1S(=O)(=O)N1CCN(C/C=C/c2ccccc2)CC1
The “hERG current change (%, negative = inhibition) at 10uM” value of the first is higher: -3.53% for the first, -69.3% for the second.

Compared with `COc1ccc(/C=C/C(=O)Nc2ccccc2)cc1S(=O)(=O)N1CCOCC1`, `COc1ccc(S(=O)(=O)N2CCN(C/C=C/c3ccccc3)CC2)cc1NC(C)=O` is lower in “hERG current change (%, negative = inhibition) at 10uM” value: -52.2% for the first, -77.9% for the second.

First: COc1ccc(S(=O)(=O)N2CCN(C/C=C/c3ccccc3)CC2)cc1F
Second: COc1ccc(S(=O)(=O)N2CCN(C(c3ccccc3)c3ccccc3)CC2)cc1NC(C)=O
The “hERG current change (%, negative = inhibition) at 10uM” value of the first is lower: -30.1% for the first, 21.2% for the second.

Compared with `N#C/C(=C\c1ccc(C#N)cc1)C(=O)c1ccccc1`, `O=C(O)c1ccc(-n2nncc2-c2ccccc2)cc1` is lower in “hERG current change (%, negative = inhibition) at 10uM” value: 10.7% for the first, 8.58% for the second.

Going from `COc1ccc(NC(=O)CSc2nnc(-c3ccccn3)n2N)cc1Cl` to `O=C(CNCc1ccccn1)Nc1cc(S(=O)(=O)N2CCCCC2)ccc1Cl`, the “hERG current change (%, negative = inhibition) at 10uM” value falls from -2.27% to -19%.

Compared with `COc1ccc(CNC(=O)Cn2nc([N+](=O)[O-])c(Br)c2C)cc1OC`, `COc1ccc(CCNC(=O)C2CCCN2C(=O)Nc2cccc(C(C)=O)c2)cc1OC` (stereo not drawn) is higher in “hERG current change (%, negative = inhibition) at 10uM” value: -10.2% for the first, -3.26% for the second.

Compared with `CCS(=O)(=O)N1CCN(S(=O)(=O)c2ccc3c(c2)OCCO3)CC1`, `O=C(CCl)Nc1cc(S(=O)(=O)N2CCCCCC2)ccc1Cl` is lower in “hERG current change (%, negative = inhibition) at 10uM” value: 17.5% for the first, -22.9% for the second.

Compared with `CCCCOc1ccc(/C=C/C(=O)N(CC)CC(=O)Nc2ccc3c(c2)OCCO3)cc1OC`, `O=C(NCc1cccnc1)Nc1ccc2c(c1)OCO2` is higher in “hERG current change (%, negative = inhibition) at 10uM” value: -28.9% for the first, -7.04% for the second.

Going from `CNC(=O)/C(C#N)=C/c1ccc(-c2ccc(OC)cc2[N+](=O)[O-])o1` to `COc1ccc(-c2cnnn2-c2ccc([N+](=O)[O-])cc2)cc1`, the “hERG current change (%, negative = inhibition) at 10uM” value falls from -1.67% to -64.6%.

Compared with `O=C(c1cccc(Cl)c1)N1CCC(=O)N(C(COCc2ccccc2)Cc2ccccc2)CC1` (stereo not drawn), `Cc1cccc(COCC(Cc2ccccc2)N2CCN(C(=O)c3cccc(Cl)c3)CCC2=O)c1` (stereo not drawn) is higher in “hERG current change (%, negative = inhibition) at 10uM” value: -51.9% for the first, -15.1% for the second.

Going from `O=C(c1cc(Cl)cc(Cl)c1)N1CCC(=O)N(C(COCc2ccccc2)Cc2ccccc2)CC1` (stereo not drawn) to `O=C1CCN(Cc2ccccc2)CCN1[C@H](CO)Cc1ccccc1`, the “hERG current change (%, negative = inhibition) at 10uM” value rises from -10% to 14.5%.

First: CC(C)CN1CCC(=O)N([C@H](COc2ccccc2)Cc2ccccc2)CC1
Second: CCCN1CCC(=O)N([C@H](COc2ccccc2)Cc2ccccc2)CC1
The “hERG current change (%, negative = inhibition) at 10uM” value of the first is lower: -71.7% for the first, -68.1% for the second.

Going from `O=C1CCN(Cc2ccccc2)CCN1[C@H](COc1ccccc1)Cc1ccccc1` to `O=C1CCN(CCc2ccccc2)CCN1[C@H](COc1ccccc1)Cc1ccccc1`, the “hERG current change (%, negative = inhibition) at 10uM” value falls from -56.4% to -78.6%.

Compared with `C[C@H]1CCC(=O)N([C@H](COc2ccccc2)Cc2ccccc2)CC1`, `CN1CCC(=O)N([C@H](COc2ccccc2)Cc2ccccc2)CC1` is higher in “hERG current change (%, negative = inhibition) at 10uM” value: -42.7% for the first, -28.5% for the second.

First: CC(C)C[C@@H](COc1ccccc1)N1CCN(CC(C)C)CCC1=O
Second: CC(C)CN1CCC(=O)N([C@H](CO)Cc2ccccc2)CC1
The “hERG current change (%, negative = inhibition) at 10uM” value of the first is lower: -48.5% for the first, 6.64% for the second.

First: N#CC[C@H](Cc1ccccc1)N1CCN(Cc2ccccc2)CCC1=O
Second: N#CC[C@H](Cc1ccccc1)N1CCN(CCc2ccccc2)CCC1=O
The “hERG current change (%, negative = inhibition) at 10uM” value of the first is lower: -24% for the first, 16.5% for the second.

Going from `Cc1cc(C)c2[nH]c(O)c(N=NC3=NC(=O)CS3)c2c1` to `Cc1ccc(C)c(N2CCN(c3nc4ccccc4c(=O)n3Cc3ccccc3)CC2)c1`, the “hERG current change (%, negative = inhibition) at 10uM” value rises from -19.6% to 14.1%.

First: Cc1cnc(C(=O)N2CCCC(C(=O)c3ccc(C(C)(C)C)cc3)C2)cn1 (stereo not drawn)
Second: O=C(c1ccc(NS(=O)(=O)c2cccc3cccnc23)cc1)N1CCCCC1
The “hERG current change (%, negative = inhibition) at 10uM” value of the first is lower: -20.7% for the first, 12% for the second.

First: CCN1CCN(C(=O)c2ccc(CNS(=O)(=O)c3cccc(OC)c3)cc2)CC1
Second: COc1ccc(-c2cc(C(F)F)n3ncc(C(=O)N4CCN(C(=O)c5ccco5)CC4)c3n2)cc1
The “hERG current change (%, negative = inhibition) at 10uM” value of the first is higher: 40.7% for the first, -34.8% for the second.

Going from `O=C(OCc1cncs1)c1ccccc1Cl` to `COC(=O)c1ccccc1NC(=S)NC(=O)COc1ccccc1Cl`, the “hERG current change (%, negative = inhibition) at 10uM” value falls from 6.6% to -4.5%.

Going from `COc1ccccc1CCNC(=O)C1CCN(C(=O)/C=C/c2ccccc2)CC1` to `O=C(Nc1ccccc1)NC1CCN(Cc2c(F)cccc2Cl)CC1`, the “hERG current change (%, negative = inhibition) at 10uM” value rises from -13.8% to 7.91%.

Compared with `COCCCNC(=O)CSc1ccc(Cl)cc1`, `Cc1ccc(CNS(=O)(=O)c2ccc(F)c(F)c2)n1C` is higher in “hERG current change (%, negative = inhibition) at 10uM” value: 2.32% for the first, 15.3% for the second.

First: CCCCN(Cc1ccccc1)C(=O)CCN1C(=O)C2C3C=CC(C3)C2C1=O (stereo not drawn)
Second: CCOC(=O)COc1coc(CN2CCN(c3ccccc3)CC2)cc1=O
The “hERG current change (%, negative = inhibition) at 10uM” value of the first is lower: 1.48% for the first, 9.43% for the second.

First: O=C1CCN(CCc2ccccc2)CCN1[C@H](CO)Cc1ccccc1
Second: c1ccc(-c2cnnn2-c2ccccc2)cc1
The “hERG current change (%, negative = inhibition) at 10uM” value of the first is lower: -44.4% for the first, 12.7% for the second.

Compared with `Cc1ccc(S(=O)(=O)NNC(=O)c2csnn2)cc1`, `O=C(Cc1cccs1)Nc1ccc(S(=O)(=O)N2CCCC2)cc1` is higher in “hERG current change (%, negative = inhibition) at 10uM” value: 1.7% for the first, 10.6% for the second.

Going from `CC(=O)c1ccc(-n2nncc2-c2ccc([N+](=O)[O-])cc2)cc1` to `O=[N+]([O-])c1ccc(-n2nncc2-c2ccc(Cl)cc2)cc1`, the “hERG current change (%, negative = inhibition) at 10uM” value falls from -53.3% to -72.7%.

Compared with `O=Cc1ccc(-n2nncc2-c2ccc([N+](=O)[O-])cc2)cc1`, `Nc1ccc(-n2nncc2-c2ccc(Cl)cc2)cc1` is higher in “hERG current change (%, negative = inhibition) at 10uM” value: -67.3% for the first, -35.9% for the second.

Going from `CC(=O)c1ccc(-n2nncc2C)cc1` to `Cc1cnnn1-c1ccc([N+](=O)[O-])cc1`, the “hERG current change (%, negative = inhibition) at 10uM” value rises from 19.8% to 23.5%.

First: CC(C)(C)c1cnnn1-c1ccc([N+](=O)[O-])cc1
Second: O=[N+]([O-])c1cccc(-n2nncc2-c2ccccc2)c1
The “hERG current change (%, negative = inhibition) at 10uM” value of the first is lower: -8.46% for the first, -1.23% for the second.

Compared with `CCc1ccc(NC(=O)C(=O)NCC2CCCO2)cc1` (stereo not drawn), `CCOC(=O)C(C(=O)NCC1CCCO1)C1CCCCC1` (stereo not drawn) is higher in “hERG current change (%, negative = inhibition) at 10uM” value: 10% for the first, 12% for the second.

First: C=CCNC(=O)C(C(=O)OCC)C1CCCCC1 (stereo not drawn)
Second: Cc1ccc(S(=O)(=O)N2CCCCC2)cc1NC(=O)Cn1ccsc1=N.Cl
The “hERG current change (%, negative = inhibition) at 10uM” value of the first is lower: -53.3% for the first, -33.7% for the second.

Going from `CCCC[C@H](CN[C@@H](CNC)[C@H](C)CC)NCCC12CCC(CC1)C2` to `Cl.O=C(CNCc1cccs1)Nc1ccc(S(=O)(=O)N2CCCCC2)cc1`, the “hERG current change (%, negative = inhibition) at 10uM” value falls from 10.4% to -70.9%.

First: N=c1sccn1CC(=O)Nc1cc(S(=O)(=O)N2CCCCC2)ccc1Cl
Second: Cl.N=c1sccn1CC(=O)Nc1cc(S(=O)(=O)N2CCCC2)ccc1Cl
The “hERG current change (%, negative = inhibition) at 10uM” value of the first is lower: -62.5% for the first, -39.5% for the second.

First: O=C(CNCc1ccncc1)Nc1cc(S(=O)(=O)N2CCCCC2)ccc1Cl
Second: O=C(CNCc1cccs1)Nc1cc(S(=O)(=O)N2CCCC2)ccc1Cl
The “hERG current change (%, negative = inhibition) at 10uM” value of the first is lower: -63.9% for the first, -52% for the second.

First: O=C(Cc1cccs1)Nc1cc(S(=O)(=O)N2CCCCC2)ccc1Cl
Second: CN(CC(=O)Nc1cc(S(=O)(=O)N2CCCC2)ccc1Cl)Cc1cccs1
The “hERG current change (%, negative = inhibition) at 10uM” value of the first is higher: -0.378% for the first, -16% for the second.

`O=C(Cc1cccs1)Nc1ccc(S(=O)(=O)N2CCCCC2)cc1` was tested, and the “hERG current change (%, negative = inhibition) at 10uM” value was 5.37%.
